From PubChem BioAssay
The list is not random: actives were taken first. Their share in the collection is about 3.4%.
FBW7 activator = activators of human E3 ligase FBW7; Q969H0; AlphaScreen FBW7–phospho-cyclin E peptide binding, activator screen; normalized activity (activation), % at 26.1 µM; hit rate 0.13% among 650,000; in the data active means normalized activity above about 1.9%;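 further: purified mutant Fbw7 with reduced substrate affinity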
TEAD-YAP block = TEAD-YAP interaction inhibition. HEK-TIYL cells, TEAD-Gal4/YAP UAS-luciferase luminescence. inhibition, % at 9.12 µM. hit rate 1.4% among 640,000. AID 1259422; in the data active means inhibition above about 32%
GPR151 ag = activators of human GPR151. PathHunter beta-arrestin GPR151 cells, luminescence. hit rate 1% among 650,000. Q8TDV0. activation, % at 11.2 µM; in the data active means activation above about 4.9%
Target sequence (Q8TDV0 whole entry, looked up): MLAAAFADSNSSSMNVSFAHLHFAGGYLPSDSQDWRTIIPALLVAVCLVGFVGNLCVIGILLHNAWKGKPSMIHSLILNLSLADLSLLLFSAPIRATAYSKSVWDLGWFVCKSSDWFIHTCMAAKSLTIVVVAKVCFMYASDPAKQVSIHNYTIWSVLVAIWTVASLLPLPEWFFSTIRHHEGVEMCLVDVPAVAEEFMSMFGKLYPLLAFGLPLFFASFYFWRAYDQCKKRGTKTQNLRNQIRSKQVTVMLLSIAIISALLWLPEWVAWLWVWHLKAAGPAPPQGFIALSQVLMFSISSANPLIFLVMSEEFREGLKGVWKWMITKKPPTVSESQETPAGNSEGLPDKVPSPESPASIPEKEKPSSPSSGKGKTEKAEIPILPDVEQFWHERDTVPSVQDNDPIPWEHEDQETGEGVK
MITF inh = human MITF inhibition, primary screen | hit rate 0.91% among 650,000 | AID 1259374 | AlphaScreen MITF homodimerization, bead proximity signal | inhibition, % at 2.6 µM | O75030; in the data active means inhibition above about 50%
GPR151 conf act = human GPR151 activation, confirmation screen; shares compounds with GPR151 ag; GPR151 PathHunter beta-arrestin cells, luminescence, 90 min; % of EA-reagent control over plate median; activation, % at 11.2 µM; 6,700 tested, under 10 active; AID 1508609;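 active means mean percent activation across replicates above the confirmation screen cutoff of 4.91%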
GPR119 ag = activates human GPR119 in a GPR151 counter-screen; hit rate 0.3% among 6,700; activation, % at 11.2 µM; shares compounds with GPR151 ag; AID 1508611; GPR119 PathHunter beta-arrestin cells, luminescence, 90 min; 0 = compound-well median, 100 = enzyme-acceptor control;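 active means mean percent activation in the counterscreen above 29.09%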;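 further: counterscreen on off-target GPR119 to flag nonselective hits from the GPR151 activator screen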
Hits are given with their value; n = inactive; x = no result given; ! = a repeat was not active.

SMILES	FBW7 activator	TEAD-YAP block	GPR151 ag	MITF inh	GPR151 conf act	GPR119 ag
CSc1cccc(CN2CCN(Cc3ccccc3F)C(CCO)C2)c1 (stereo not given)	n	n	13	n	n	n
Cc1cc(Nc2ccc(Oc3ccccc3)cc2)nc(Nc2cccnc2)n1	n	n	n	n	x	x
O=C1/C(=C/c2ccncc2)Oc2cc(OCc3ccc(F)cc3)ccc21	n	n	n	n	x	x
Cc1cccc(Cn2c(NCCN(C)C)nc3c2c(=O)[nH]c(=O)n3C)c1	n	n	n	n	x	x
COc1ccc(OC(C)C(=O)Nc2ccc(Br)cc2F)cc1 (stereo not given)	n	n	n	n	x	x
CCCCCn1c(=S)[nH]c2cc(C(=O)NCC3CCCO3)ccc2c1=O (stereo not given)	n	n	n	n	x	x
CC(NC(=O)c1ccccn1)c1nc2cccnc2n1C(C)C (stereo not given)	n	n	n	n	x	x
O=C(Nc1nnc(-c2ccc(Cl)cc2Cl)s1)c1c(F)cccc1F	n	n	n	n	x	x
Cc1cccc(NC(=O)CSc2nc3n[nH]c(C)c3c(=N)n2-c2ccc(Br)cc2)c1	n	n	5.8	n	n	n
COc1ccc(/C=N/NC(=O)c2ccc(=O)n(C)c2)cc1OC	n	n	10	n	n	n
CCOc1ccccc1CN1CCN(S(=O)(=O)c2ccccc2[N+](=O)[O-])CC1	n	n	5.7	n	n	n
CN1CCN(C(=O)c2ccc(-c3nc(NCc4cccc(C(F)(F)F)c4)c4ncn(Cc5ccc(C(F)(F)F)cc5)c4n3)cc2)CC1	n	n	10.8	n	n	n
Oc1ccc(CNc2ccc(Cl)cc2)c2cccnc12	n	n	n	n	x	x
COc1ccc(S(=O)(=O)Nc2ccc(Cl)cc2)cc1I	n	n	19	n	n	n
CC1=C(C(=O)NC(C)C)C2(CCCCC2)OC1=O	n	n	7.3	n	n	n
O=C(Nc1cccc2ccccc12)N1CCN(c2ccc(F)cc2)CC1	n	n	11	n	n	n
COC(=O)c1ccccc1NC(=O)c1ccc(Cl)c(Cl)c1	n	n	5.1	n	n	n
COc1ccc(-c2cc(=O)oc3c(C)c(OC(C)=O)ccc23)cc1	n	n	n	n	x	x
COC(=O)c1ccc(NC(=O)CSc2nnc3[nH]c(=O)c(C)c(C)n23)cc1	n	n	n	n	x	x
CC(C)N(CCNc1nc(Nc2ccncc2)nc2c1ncn2-c1ccsc1)C(C)C	n	n	n	n	x	x
CN(C)CCNC(=S)Nc1ccc(C(=O)O)cc1	n	n	10	n	n	n
O=C(O)Cn1cnc2sc3c(c2c1=O)CCC3	n	n	n	n	x	x
COc1ccc(OCC2c3cc(OC)c(OC)cc3CCN2C(=O)CC(C)C)cc1 (stereo not given)	n	n	n	n	x	x
COCCCNC(=O)C1CCC(Cn2c(=O)c3sccc3n(Cc3cccc(C)c3)c2=O)CC1 (stereo not given)	n	n	5.3	n	n	n
O=C(NCCN1CCCCC1)c1cccc(CN(C(=O)c2nc3ccc(-c4cn[nH]c4)cc3s2)C2CC2)c1	n	n	n	n	x	x
SMILES	FBW7 activator	TEAD-YAP block	GPR151 ag	MITF inh	GPR151 conf act	GPR119 ag
COCCCNC(=O)c1cccnc1SCc1ccccc1Cl	n	n	5.5	n	n	n
CC(C)C[C@@H]1NC(=O)[C@H]2CN(Cc3cccc(Cl)c3)CCN2C1=O	n	n	n	n	x	x
c1ccc(-c2nc(-c3cccnc3)cc(N3CCN(c4ccccn4)CC3)n2)cc1	n	n	n	n	x	x
CCN(CC)CCNC(=O)c1cc(Cl)c(N)cc1OC	n	n	6.6!	n	n	n
Cc1cc(C(=O)COC(=O)c2ccc(CO)cc2)c(C)n1-c1ccc(F)cc1	n	n	5.0	n	n	n
CC1CCN(S(=O)(=O)c2cccc(C(=O)Nc3ccccc3C(=O)Nc3ccccc3)c2)CC1	n	n	n	n	x	x
CCC1CCC2(CC1)SCC(=O)N2c1ccc(F)cc1 (stereo not given)	n	n	6.4	n	n	n
CC(=O)Nc1ccc(OC(=O)N2CCC(C)CC2)cc1	n	n	5.3	n	n	n
COc1ccc(/C=C2/Sc3ccc(C(=O)NC(C)(C)C)cc3NC2=O)cc1	n	n	n	n	x	x
